Hits are enriched below; roughly 21% of the tested compounds scored in any of these assays.
VP16 counter: counter-screen for ROR gamma inhibitors: Gal4-VP16 reporter | 3.5% of 310,000 active | Drosophila S2 Gal4-VP16 UAS-luciferase, luminescence, 20 h | Potency, µM (titrated, usually from 53.6 µM), usual class: inhibitors;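 note: Gal4-VP16 expression switched on by copper sulfate through the metallothionein promoter; nearly all actives have a fitted effect of over 50% in size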
RORg inh: blocks mouse ROR gamma transcriptional activity; P51450; 5.4% of 310,000 active; Drosophila S2 Gal4-RORgamma UAS-luciferase reporter, 20 h; Potency, µM (top dose mostly 53.6 µM), most hits filed as inhibitors; note: nearly all actives have a fitted effect of over 60% in size
Target sequence (P51450 whole entry, looked up, the tested form may be a part): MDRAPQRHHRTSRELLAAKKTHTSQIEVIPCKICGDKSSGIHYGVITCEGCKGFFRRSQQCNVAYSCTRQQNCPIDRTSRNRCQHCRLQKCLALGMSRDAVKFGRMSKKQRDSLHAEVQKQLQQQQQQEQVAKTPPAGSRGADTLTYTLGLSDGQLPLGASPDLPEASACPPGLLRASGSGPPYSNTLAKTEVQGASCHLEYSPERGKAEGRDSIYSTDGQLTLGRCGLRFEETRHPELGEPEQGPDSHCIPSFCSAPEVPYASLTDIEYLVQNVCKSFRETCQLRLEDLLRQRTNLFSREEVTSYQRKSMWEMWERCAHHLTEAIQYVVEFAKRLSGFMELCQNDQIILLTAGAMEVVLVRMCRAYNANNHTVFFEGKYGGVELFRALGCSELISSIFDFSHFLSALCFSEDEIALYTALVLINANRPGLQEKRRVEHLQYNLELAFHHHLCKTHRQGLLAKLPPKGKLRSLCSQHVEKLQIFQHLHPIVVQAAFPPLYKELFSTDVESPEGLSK
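Read-out: Photinus luciferase luminescence; inhibitors lower reporter signal. Insect Schneider cells with Gal4-ROR gamma fusion under metallothionein promoter, UAS reporter; 700 uM final copper sulfate induction, 20 hr, ambient temperature.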
IL-1B inflam inh: inhibitors of inflammasome signaling (IL-1 beta secretion); THP-1 LPS/ATP IL-1B secretion, AlphaLISA, 16 h; stronger effect = lower value; activity change, % at 57.5 µM; 4.7% of 360,000 active; AID 743279; in the data active = activity change below about -50%; inconclusive = mostly about -30% to -49%
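THP-1 cells pretreated 1 hr with compounds (up to 57.5 uM final), then stimulated with LPS (250 ng/mL final) plus ATP (1.25 mM final); secreted IL-1B measured by AlphaLISA after 16 hr, decreased signal indicating inhibition.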
DT40 TDP1 no CPT: qHTS for Inhibitors of human tyrosyl-DNA phosphodiesterase 1 (TDP1): qHTS in cells in absence of CPT; Potency, µM (series often up to 46.2 µM), actives largely listed as inhibitors; AID 686978, 2013; DT40 Tdp1-/- hTDP1 cells, no CPT, ATP luminescence, 48 h; 15% of 420,000 active; note: nearly all actives have a fitted effect of over 55% in size
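Compound effects on proliferation are scored in DT40 Tdp1-/-;hTDP1 cells in the absence of CPT. ATP levels (CellTiter-Glo luminescence) are recorded after a ≥48 hr, 37 °C incubation.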
ELG1 DNA repair: inhibitors of ELG1-dependent DNA repair in HEK293T cells; HEK293T ELG1-luciferase reporter, luminescence, 16 h; DNA damage induced by 5-fluorouridine; 2.3% of 330,000 active; Potency, µM (highest dose often 46.1 µM), usual class: inhibitors; note: nearly all actives have a fitted effect of over 55% in size
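In this reporter screen, reduction of luminescence relative to DMSO vehicle indicated activity. Compounds and 5-fluorouridine were added together to 2,000 cells per well, incubated for 16 hr at 37 °C, then developed with ONE-Glo.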
TDP1 cell CPT: DT40-hTDP1 cell growth loss with CPT; 12% of 420,000 active; AID 686979; chicken DT40 Tdp1-/-;hTDP1 cells + 20 nM CPT, ATP luminescence, 48 h; Potency, µM (top dose mostly 46.2 µM), actives largely listed as inhibitors; note: nearly all actives have a fitted effect of over 55% in size
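Chicken DT40 Tdp1-/- cells stably complemented with human TDP1 were seeded at 400 cells/well in medium containing 20 nM camptothecin, exposed to pin-transferred compounds, and grown at 37 °C for at least 48 hr. Viability was read as ATP luminescence.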
Hits are given with their value; i = inactive; ? = inconclusive; nt = no result shown; [ ] = dose if it differs, or a comment. Unless noted, calls come from the whole dose curve; as a rule, active = well fitted curve in the direction sought with a large enough effect; inconclusive = small, poorly fitted or top-dose-only effect, or another doubt; inactive = no such curve, though single readings can be large; an effect the other way counts as inactive or inconclusive.

SMILES	VP16 counter	RORg inh	IL-1B inflam inh	DT40 TDP1 no CPT	ELG1 DNA repair	TDP1 cell CPT
Cc1ccc(S(=O)(=O)N2CCN(Cc3noc(CCC(=O)N4CCCCC4)n3)CC2)c(C)c1	nt	nt	nt	?	nt	i
O=c1c2c3c(sc2nc2n1CCCCC2)CCCC3	i	i	i	i	?	23.1µM
OC(COC(c1ccccc1)c1ccccc1)CN1CCN(c2cccc(Cl)c2)CC1 (stereo not drawn)	i	i	?	?	i	21µM
N#CCC(=O)Nc1ccc(C(=O)OCC(=O)NC(=O)NCc2ccco2)cc1	nt	nt	i	i	i	i
S=C(NCc1ccco1)N/N=C/c1ccncc1	?	16µM	i	i	i	i
Cc1ccn2cc(C(=O)Nc3nnc(C)s3)nc2c1	i	?	i	i	?	i
CCOC(=O)[C@]12CCCC=C1N(Cc1cccc3ccccc13)C(=O)[C@H](CC(=O)NCc1cccc(C(F)(F)F)c1)C2	nt	nt	i	?	nt	?
CN(C)S(=O)(=O)N1CCc2ccc(NC(=O)c3ccc(C(F)(F)F)cc3)cc2C1	?	i[1.91 µM]	?	23µM	9.2µM	16µM
CCOCCCN(C(=O)Cn1nnc(-c2ccc(C)o2)n1)C(C(=O)NC1CCCC1)c1ccc(C)o1 (stereo not drawn)	i	i	-52	?	i	?
CC(C)(C)c1ccccc1NC(=O)c1ccco1	i	i	i	i	i	i
CCCCNC(=O)c1ccc2nc(-c3cccs3)c(-c3cccs3)nc2c1	nt	nt	nt	20µM	nt	?
CN(C)c1ccc(CNC(=O)c2cc3ccccn3n2)cc1	nt	nt	nt	i	nt	i
CCOC(=O)c1c(-c2ccccc2)oc2ccc(NS(=O)(=O)c3ccccc3)cc12	nt	nt	nt	i	nt	?
COc1cccc(C2=Cc3ccc(F)cc3C(CC(C)=O)N2c2ccc(-c3cc(OC)c(OC)c(OC)c3)cc2)c1 (stereo not drawn)	nt	nt	i	i	nt	i
CN1N=C(C(=O)NC2CCCc3c2cnn3-c2ccc(F)cc2F)CCC1=O (stereo not drawn)	?	?	i	i	i	i
CCS(=O)(=O)NC(C)C(c1cccs1)N1CCN(c2ccc(F)cc2)CC1 (stereo not drawn)	i	?	i	21µM	i	?
CC1(C(=O)NS(=O)(=O)c2cccc(C#N)c2)CCN1C(=O)CC1CCCC1 (stereo not drawn)	nt	nt	i	i	nt	i
Cc1cccc(C2=NOC(=O)/C2=C\c2ccccc2F)c1	nt	nt	i	2.59µM	i	i
CCOc1ccccc1NC(=O)c1c(NCc2sccc2C)sc2c1CCC(C)C2 (stereo not drawn)	nt	nt	nt	6.5µM	nt	6.5µM
CC(=O)CSc1ccc(-c2nc3ccccc3[nH]2)cn1	11µM	10µM	-58	8.2µM	?	10µM
O=C(Nc1cc(Cl)ccc1Cl)c1cc(S(=O)(=O)N2CCCc3ccccc32)ccc1F	nt	nt	nt	?	nt	23µM
COc1ccc(OC)c2c(=S)c3ccccc3[nH]c12	i	i	nt	?	nt	23.7µM
O=S1(=O)CC(N2CCN(c3ccccn3)CC2)CN1C1CCCCC1 (stereo not drawn)	nt	nt	i	i	nt	i
C=C(C)C(=O)OC	i	i	nt	nt	nt	nt
CC(=O)c1cccc(NC(=O)C2CCN(S(=O)(=O)c3ccc4c(c3)oc(=O)n4C)CC2)c1	nt	nt	nt	?	nt	i
SMILES	VP16 counter	RORg inh	IL-1B inflam inh	DT40 TDP1 no CPT	ELG1 DNA repair	TDP1 cell CPT
CCCCCC(=O)N1C[C@@H](n2cc(C3CC3)nn2)[C@H](O)C[C@@H]1c1ccccc1	nt	nt	i	?	nt	?
CCCn1nnc(NC(=S)NC(=O)Cc2ccccc2)n1	i	0.251µM	i	23.1µM	i	?
CC(=O)Nc1ccc(S(=O)(=O)N2c3ccc(F)cc3CCC2C)cc1 (stereo not drawn)	nt	nt	i	5.8µM	nt	7.3µM
COc1ccc(NC(=O)c2nc(C)c(C3(C)CC(c4ccccc4)=NO3)s2)cc1 (stereo not drawn)	i	i	i	5.8µM	?	1µM
CC(C)C[C@H]1COc2cccc(N3CCSCC3)c2S(=O)(=O)N1	nt	nt	i	?	nt	i
CN(C)CCN1C(=O)c2ccccc2N(C)c2ccccc21	i	i[10 µM]	nt	?	nt	i
C[C@H](CO)N1C[C@H](C)[C@@H](CN(C)CC2CCCCC2)Oc2ccc(NC(=O)Cn3cnnn3)cc2C1=O	nt	nt	i	i	i	i
CCCn1nc(NS(=O)(=O)c2ccccc2)c2cc3ccccc3nc21	i	?	i	i	i	i
CC(C)C[C@H](NC(=O)c1nc[nH]c1C(=O)N1CCN(C(=O)OC(C)(C)C)CC1)C(=O)OCc1ccccc1	?	8.91µM	-71.0	16.4µM	i	18.4µM
O=C1N[C@@H](c2ccccc2)COC(=O)[C@@H](Cc2ccc(F)cc2)C/C=C\C[C@@H]1CC(=O)N(CCO)Cc1ccccc1	nt	nt	i	13µM	20.6µM	14.6µM
Cc1cccc(/C=N/n2c(C3CCCCC3)n[nH]c2=S)c1	7.08µM	3.16µM	i	i	i	i
Cc1ccsc1/C=N\NC(=O)c1n[nH]c2c1CCC2	7.1µM	4µM	i	3.3µM	?	3.3µM
Cc1[nH]ccc2cc3nc4ccccc4c3cc12	nt	nt	-58	3.7µM	nt	5.2µM
COc1cc(C(=O)NNC(=O)c2ccc(NC(=O)C(C)(C)C)cc2)cc(OC)c1OC	i	i	i	?	i	i
COc1ccccc1CNC(=O)CCC(=O)N1CC2CCCN2c2ccccc21 (stereo not drawn)	nt	nt	nt	i	nt	i
c1ccc(C2=NNC(c3ccccn3)=NN2)nc1	?	?	?	9.2µM	?	9.2µM
O=C1C2C3C=CC(CC3)C2S(=O)(=O)C2C3C=CC(CC3)C12 (stereo not drawn)	nt	nt	i	i	nt	i
NC(=S)NN=C1CCCCCCCCC1	nt	nt	i	?	nt	?
CC(=O)O[C@H]1C[C@@]2(O)[C@@H](OC(=O)c3ccccc3)C3[C@@](C)([C@@H](O)C[C@H]4OC[C@@]34OC(C)=O)[C@@H](O)[C@H](OC(C)=O)C(=C1C)C2(C)C (stereo partly drawn)	i	i	i	18µM	i	16µM
CCOc1ccccc1CNC(=O)c1oc2c(c1C)-c1nn(Cc3cccc(Cl)c3)cc1CC2	nt	nt	nt	21µM	nt	?
